# INS promoter inh: inhibitors of insulin promoter-driven GFP, primary screen, imaging, TRM-6 cells (human fetal islet line), eGFP reporter, cell count. hit rate 0.9% among 130,000. reporter expression induced with tamoxifen. inhibition, % at 2 µM;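 active = inhibition above the mean plus 3 SD, with well images judged a real hit on visual review, cut at about 60% in these data, passing the limit was not always enough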
# Ins promoter up: insulin promoter activators in MIN6 cells, imaging, high-content screening, mouse beta cells; z-score at 5 µM; hit rate 0.3% among 190,000; AID 1625, 2009; MIN6 insulin promoter-GFP reporter; hits give high values;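 active = z-score above 3 at 5 µM with at least 500 cells counted in the well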
# Autophagy mod: autophagy modulators in MEF cells, primary screen, imaging, high-content, MEF GFP-LC3; MEF GFP-LC3 puncta imaging; test concentration mostly 10 µM; calls only at 10 µM (by protocol); hit rate 0.98% among 190,000;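 active = percentage of spot-positive cells more than 3 SD above its plate mean, without a fluorescence outlier flag or 80% toxicity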;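 note: spot-positive cell cutoff set from DMSO-treated cells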
# Efa HMGR inh: inhibitors of E. faecalis class II HMGR, primary screen, biochemical, Enterococcus faecalis | purified E. faecalis HMGR, NADPH absorbance 340 nm kinetic | HMG-CoA reductase (Enterococcus faecalis, mvaE) | hit rate 0.41% among 190,000 | inhibition, % at 10 µM;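 active = inhibition above a set limit, the median over all tested compounds plus 3 SD, cut at about 9.5% in these data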;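 note: enzyme runs in reverse so mevalonate oxidation gives rising NADPH absorbance; 0% = complete reaction with DMSO and 100% = background rate lacking mevalonate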
# The depositor's hits bear a star; i = inactive; ? = inconclusive; . = no result shown; + = active, no number. Shown are actives, neighbours in structure and some others; about 1.9% of the full set was active somewhere.
SMILES,INS promoter inh,Ins promoter up,Autophagy mod,Efa HMGR inh
COc1ccc([N+](=O)[O-])cc1NC(=O)COC(C)=O,?,1.7,i,-2
O=C(NCC1CCCO1)c1cc2c(s1)CS(=O)(=O)C2 (configuration not stated),16,0.02,+,-6
COC(=O)[C@@H]1CC[C@H](C)[C@@H](c2ccc(C)cc2)N1C(=O)c1ccc(/C=N/OCC[C@@H]2C=C[C@H](OC(C)=O)[C@@H](COC(C)=O)O2)cc1,0,-0.23,i,3
Cc1c(CN2CCc3c([nH]c4ccccc34)C2CC(C)C)cnn1C (configuration not stated),.,.,i,4
COc1ccc(C(=O)NC2CCN(CC(=O)Nc3cccc(C)c3)CC2)cc1OC,16,.,i,11*
Cc1ccc(S(=O)(=O)/N=C2/C=C(Sc3ncn[nH]3)C(=O)c3ccccc32)c(C)c1,-185,-0.15,i,13*
CC(C)(C)c1ccc(C(=O)N2CCCN(c3ccc([N+](=O)[O-])cn3)CC2)cc1,.,-0.13,.,.
CC1CCN(S(=O)(=O)c2ccc(C(=O)NNC(=O)C3CC3)cc2)CC1,.,-0.08,i,-6
CCOC(=O)N1CCC(N2CCN(S(=O)(=O)c3ccc(C)cc3)CC2)CC1,67*,-0.39,i,-1
Cc1nn(-c2ccccc2)c(Cl)c1/C=N/NC(=O)c1ccc(NS(=O)(=O)c2cccs2)cc1,.,-0.31,i,9.6*
COC(=O)c1ccc(N=NNc2cccc(Br)c2)cc1,37,0.5,i,-4
CCCCC[C@H](O)/C=C/[C@@H]1[C@@H](C/C=C\CCCC(=O)O)[C@@H](O)C[C@H]1O,-27,.,i,-1
Cc1nn(-c2ccccn2)c2c1C(c1c(F)cccc1Cl)C1=C(N2)c2ccccc2C1=O (configuration not stated),-42,-0.35,i,0
COc1ccc2nc(SCC(=O)Nc3ccc4sc(C)nc4c3)c(C#N)cc2c1,-29,1.9,+,-6
CCCCN(CCCC)Cc1c(O)ccc2c3c(c(=O)oc12)CCC3,.,-0.5,.,.
COc1cc(C(=O)c2nccc3cc(OC)c(OC)cc23)c([N+](=O)[O-])cc1OC,.,0.28,i,1
O=S(=O)(Nc1ccc2c(c1)nc1n2CCN(Cc2ccccc2)C1)c1ccccc1,24,.,i,-7
Cn1c(SCC(=O)Nc2ccc(NC(=O)c3cccs3)cc2)nnc1-c1ccncc1,13,.,i,11*
O=C(NCCN1CCOCC1)/C(=C\c1ccc(Br)cc1)NC(=O)c1cccs1,39,0.04,i,-2
CCCCCCc1cc2cc(C(=O)Nc3ccccc3OC)c(=O)oc2cc1O,12,-0.3,i,-5
Cc1cc(C)c2ccc3c(C)c(C)nc3c2[nH]1,.,-0.77,+,-3
CC(=O)Nc1ccc(Nc2cc(C)nc3c(-c4ccc(Cl)cc4)c(C)nn23)cc1,.,0.32,i,-2
O=C(c1ccccc1[N+](=O)[O-])n1cnc2ccccc21,.,-0.05,i,-2
Cc1cc(C)nc(SCc2ccc(C(=O)N/N=C3\CC(C)CC(C)(C)C3)cc2)n1 (configuration not stated),.,-0.59,i,-5
O=C(Nc1ccc2c(c1)OCCO2)c1c(F)cccc1F,-114,-0.1,i,-5
SMILES,INS promoter inh,Ins promoter up,Autophagy mod,Efa HMGR inh
CC1CCCC(C)N1C(=O)CSc1nnc(COc2cccc3cccnc23)o1 (configuration not stated),-86,-0.1,i,0
CCCn1nnc(NC(=O)c2cccc(OCC)c2)n1,-237,0.33,+,-7
COc1ccc(OC)c(N2CC(O)=C(c3nc4ccccc4s3)C2=N)c1,9,0.75,i,-6
c1ccc(Oc2nnc(-c3cccs3)c3ccccc23)cc1,23,0.32,i,-3
COc1cccc(N=Nc2c(=O)[nH]n3c(C)cc(C)nc23)c1,53,0.09,i,-4
CSc1nc(O)c(/C=C2\C=Nc3ccccc32)[nH]1,-7,0.17,i,-2
Fc1ccccc1CSCc1nc2ccccc2[nH]1,.,-0.1,+,-7
CC(NCC(=O)Nc1cc(S(=O)(=O)N2CCCCCC2)ccc1Cl)c1ccccc1 (configuration not stated),.,0.43,i,-4
C=C(C)CN(CC)C(=O)CSc1nc(O)cc(=O)n1C1CCCC1,0,-0.08,i,-1
Cc1ccc(NCc2ccc(O)c3ncccc23)cc1,29,1.3,i,-6
O=C1c2ccccc2NC(c2ccc([N+](=O)[O-])cc2)N1O (configuration not stated),.,0.89,i,-6
COc1ccc(NC(=S)N(CCCN2CCC(C)CC2)Cc2cccs2)cc1Cl,.,-0.24,i,-2
Nc1cc(=O)[nH]c(N2CCN(c3ccccc3)CC2)n1,.,-0.44,+,-6
CCN(CC)CCNc1nc2nonc2nc1NCCN(CC)CC,.,-0.4,.,.
CN(C)c1cc(-c2ccc(Cl)cc2Cl)oc(=O)c1Cl,.,1.6,.,.
Cc1ccc(N=Nc2c(N)nn3c(N)c(C#N)c(C)nc23)cc1,47,.,i,-4
CN(/N=C/c1cccnc1)c1cnc2ccccc2n1,78*,-1.7,i,-4
Cc1ccc(CCNC(=O)CN(C)S(=O)(=O)c2ccc3c(c2)n(C)c(=O)c(=O)n3C)cc1,.,-0.13,.,.
O=C1NC2=C(CCc3ccccc32)C(c2ccccc2)N1 (configuration not stated),61*,-0.43,i,3
COc1ccc2nc(NCc3ccccc3)[nH]c2c1,0,-0.28,i,-6
COc1ccc(C(=O)Oc2ccc3c(c2)OCO3)cc1OC,.,0.26,i,-1
CC(=O)C1=C(C)Nc2ncnn2C1c1ccc(Cl)cc1Cl (configuration not stated),.,3.5*,i,0
N#C/C(=C\c1cn(Cc2ccc(F)cc2)c2ccccc12)C(=O)NCc1ccco1,14,-0.49,+,-3
Cc1ccc(NCc2ccc(O)c3ncccc23)cc1C,79*,0.09,i,-2
CC(=O)C(=Nc1ccccc1Cl)NNc1ccc(Cl)cc1,75*,-1.3,i,4
SMILES,INS promoter inh,Ins promoter up,Autophagy mod,Efa HMGR inh
CCN(CC)CCOc1nc(C)nc2c1oc1ccccc12,.,-0.17,i,14*
Cc1cccc(C)c1NC(=O)CN1C(=O)NC(C)(CCc2ccccc2)C1=O (configuration not stated),-18,0.55,i,13*
N/C(Cc1nc(-c2ccc(Br)cc2)cs1)=N\O,-49,0.19,i,-3
CCn1c(=O)n(-c2ccc(Cl)cc2)c(=O)c2c3c(sc21)COC(C)(C)C3,74*,0.85,i,-5
CN1CCN(CCCNC(=O)c2ccc(/C=C3\Sc4ccccc4N(Cc4ccc(F)cc4)C3=O)cc2)CC1,-23,.,i,-5
C#Cc1ccc([C@@H]2C=C(C(=O)NCc3nc4ccccc4[nH]3)O[C@H](OCC)[C@H]2CCCO)cc1,.,0.25,.,.
CCCOc1ccc(C(C)=O)cc1CSc1nc(O)cc(=O)[nH]1,23,0.14,i,-5
O=C(CSc1nnc(COc2ccccc2)n1Cc1ccco1)c1ccc(F)cc1,-42,0.55,+,-7
